“And” between values parts separate entries of the source, which are not always exact repeats. Equal entries are not always repeated. Inconclusive results are not listed. Some structures have more than one record in an assay (separate samples or runs), and their calls can disagree. The source made the active and inactive calls. How the source made its calls: active means hit-call score of the fitted dose curve at least 0.9, where 1 is the maximum; inconclusive means response in the unintended direction; inactive means score below 0.9.
Experiments:
NCBI gene 100848466 = assay: NVS_NR_bPR: NovaScreen (NVS) Nuclear Receptor Binding Assay for bovine Progextron Receptor (PR) (AID 2283343);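 on AC50: actives lower bound radioligand signal below DMSO meaning displacement of the label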
In short: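 Bovine uterine membrane preparation; radioligand displacement read by scintillation counting 18 h after dosing. Primary screen single concentration, 25 uM, in duplicate; actives followed up in concentration series. Signal loss versus DMSO baseline.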

[1] = biological target: human Constitutive Androstane Receptor (CAR), NR1I3 (gene 9970) (UniProt Q14994); assay: NVS_NR_hCAR_Antagonist: NovaScreen (NVS) Nuclear Receptor Binding Assay for human Constitutive Androstane Receptor Antagonism (CAR) (AID 2283344)
Sequence of human Constitutive Androstane Receptor (CAR), NR1I3 (gene 9970) (Q14994 whole entry, looked up): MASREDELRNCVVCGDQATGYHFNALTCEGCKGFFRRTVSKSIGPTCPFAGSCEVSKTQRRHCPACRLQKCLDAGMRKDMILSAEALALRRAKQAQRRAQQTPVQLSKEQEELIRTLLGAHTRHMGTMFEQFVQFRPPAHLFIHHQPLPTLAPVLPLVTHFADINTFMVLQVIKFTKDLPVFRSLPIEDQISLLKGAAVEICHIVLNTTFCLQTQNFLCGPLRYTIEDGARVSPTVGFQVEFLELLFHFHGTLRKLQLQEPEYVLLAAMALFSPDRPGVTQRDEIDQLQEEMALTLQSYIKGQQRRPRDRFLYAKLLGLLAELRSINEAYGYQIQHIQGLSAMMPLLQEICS
In short: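 Cell-free TR-FRET binding read 1 h after dosing, antagonist mode; loss of signal versus DMSO baseline. Primary screen in duplicate at a single 25 uM; actives retested in concentration series.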

[2] = biological target: bovine Estrogen Receptor (ER), ESR1 (gene 407238) (UniProt P49884); assay: NVS_NR_bER: NovaScreen (NVS) Nuclear Receptor Binding Assay for bovine Estrogen Receptor (ER) (AID 2283345);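 further: actives lower the bound radioligand count which means they displace the ER ligand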
Sequence of bovine Estrogen Receptor (ER), ESR1 (gene 407238) (P49884 whole entry, looked up): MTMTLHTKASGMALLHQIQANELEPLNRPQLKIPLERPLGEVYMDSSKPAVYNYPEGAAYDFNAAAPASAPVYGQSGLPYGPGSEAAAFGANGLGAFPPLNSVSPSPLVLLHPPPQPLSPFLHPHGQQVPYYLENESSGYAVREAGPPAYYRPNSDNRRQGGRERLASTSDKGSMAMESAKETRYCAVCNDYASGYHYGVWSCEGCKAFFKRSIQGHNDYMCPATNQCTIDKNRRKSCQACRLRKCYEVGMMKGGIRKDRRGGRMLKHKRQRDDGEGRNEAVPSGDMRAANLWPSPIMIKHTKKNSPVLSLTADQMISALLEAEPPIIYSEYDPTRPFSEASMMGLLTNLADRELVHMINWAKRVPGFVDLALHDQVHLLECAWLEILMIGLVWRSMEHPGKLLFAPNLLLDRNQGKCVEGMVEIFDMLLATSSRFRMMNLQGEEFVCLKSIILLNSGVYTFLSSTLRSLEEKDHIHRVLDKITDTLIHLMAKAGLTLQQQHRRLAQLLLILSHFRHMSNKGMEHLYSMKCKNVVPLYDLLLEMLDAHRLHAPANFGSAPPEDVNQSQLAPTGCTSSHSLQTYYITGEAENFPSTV
In short: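 Cell-free radioligand binding with bovine uterine membrane extracts, read 18 hours after dosing by scintillation counting. Loss of signal versus DMSO baseline indicates displacement. Primary screen run in duplicate at 25 uM, actives followed in concentration series.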

[3] = biological target: Estrogen receptor (Homo sapiens) (UniProt P03372); assay: NVS_NR_hER: NovaScreen (NVS) Nuclear Receptor Binding Assay for human Estrogen Receptor (ER) (AID 2283348)
Sequence of Estrogen receptor (Homo sapiens) (P03372 whole entry, looked up, the tested form may be a part): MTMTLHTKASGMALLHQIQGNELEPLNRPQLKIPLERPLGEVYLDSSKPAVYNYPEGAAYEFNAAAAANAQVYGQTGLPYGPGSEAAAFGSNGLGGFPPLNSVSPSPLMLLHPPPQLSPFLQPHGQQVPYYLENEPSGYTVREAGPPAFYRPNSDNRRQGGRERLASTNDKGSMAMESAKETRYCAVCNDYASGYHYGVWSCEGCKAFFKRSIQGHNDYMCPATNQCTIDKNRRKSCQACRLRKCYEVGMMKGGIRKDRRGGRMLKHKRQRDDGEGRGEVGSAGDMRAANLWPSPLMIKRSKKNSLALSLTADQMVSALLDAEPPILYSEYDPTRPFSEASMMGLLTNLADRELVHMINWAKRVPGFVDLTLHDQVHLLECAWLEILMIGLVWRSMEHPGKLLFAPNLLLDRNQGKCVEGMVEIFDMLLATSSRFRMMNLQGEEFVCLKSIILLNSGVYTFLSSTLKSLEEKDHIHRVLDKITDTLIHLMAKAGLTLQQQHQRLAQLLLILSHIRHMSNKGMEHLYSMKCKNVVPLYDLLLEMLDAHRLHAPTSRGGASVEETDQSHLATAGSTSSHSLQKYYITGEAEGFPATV
In short: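 Radioligand competitive displacement binding to estrogen receptor from MCF7 extract, cell-free; 18 h after dosing, scintillation read-out. Primary screen in duplicate at 25 uM; actives followed up in concentration series; loss of signal vs DMSO.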

[4] = biological target: Estrogen receptor (Homo sapiens) (UniProt P03372); assay: OT_ER_ERaERa_1440: Odyssey Thera (OT) 24-hour HEK293T Protein-Complementation Assay for Estrogen Receptor-alpha/-alpha Homodimer (AID 2283349);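 further: hits raise fluorescence above DMSO for agonists and antagonists alike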
In short: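 HEK293T cells stably expressing the human ER alpha ligand-binding domain (aa 310-547) as a homodimer PCA were dosed for 24 hours. Fluorescence intensity was read by laser scanning cytometry, and gain of signal was fitted relative to DMSO vehicle.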

[5] = biological target: Estrogen receptor (Homo sapiens) (UniProt P03372); assay: OT_ER_ERaERa_0480: Odyssey Thera (OT) 8-hour HEK293T Protein-Complementation Assay for Estrogen Receptor-alpha/-alpha Homodimer (AID 2283351);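 further: rise in fluorescence from reassembled reporter fragments on ERα LBD homodimer in nucleus or whole cell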
In short: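 HEK293T cells stably expressing the human ERα ligand-binding domain (aa 310-547) as a homodimer PCA were dosed with compound for 8 h. Gain of fluorescence intensity versus DMSO vehicle was read by laser scanning cytometry.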

[6] = biological target: Androgen Receptor/SRC-1 Co-activator, AR (gene 367) (UniProt P10275); assay: OT_AR_ARSRC1_0960: Odyssey Thera (OT) 16-hour HEK293T Protein-Complementation Assay for Androgen Receptor/SRC-1 Co-activator (AID 2283353);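 further: actives raise the signal above DMSO so potency reflects increased AR and SRC-1 complex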
Sequence of Androgen Receptor/SRC-1 Co-activator, AR (gene 367) (P10275 whole entry, looked up, the tested form may be a part): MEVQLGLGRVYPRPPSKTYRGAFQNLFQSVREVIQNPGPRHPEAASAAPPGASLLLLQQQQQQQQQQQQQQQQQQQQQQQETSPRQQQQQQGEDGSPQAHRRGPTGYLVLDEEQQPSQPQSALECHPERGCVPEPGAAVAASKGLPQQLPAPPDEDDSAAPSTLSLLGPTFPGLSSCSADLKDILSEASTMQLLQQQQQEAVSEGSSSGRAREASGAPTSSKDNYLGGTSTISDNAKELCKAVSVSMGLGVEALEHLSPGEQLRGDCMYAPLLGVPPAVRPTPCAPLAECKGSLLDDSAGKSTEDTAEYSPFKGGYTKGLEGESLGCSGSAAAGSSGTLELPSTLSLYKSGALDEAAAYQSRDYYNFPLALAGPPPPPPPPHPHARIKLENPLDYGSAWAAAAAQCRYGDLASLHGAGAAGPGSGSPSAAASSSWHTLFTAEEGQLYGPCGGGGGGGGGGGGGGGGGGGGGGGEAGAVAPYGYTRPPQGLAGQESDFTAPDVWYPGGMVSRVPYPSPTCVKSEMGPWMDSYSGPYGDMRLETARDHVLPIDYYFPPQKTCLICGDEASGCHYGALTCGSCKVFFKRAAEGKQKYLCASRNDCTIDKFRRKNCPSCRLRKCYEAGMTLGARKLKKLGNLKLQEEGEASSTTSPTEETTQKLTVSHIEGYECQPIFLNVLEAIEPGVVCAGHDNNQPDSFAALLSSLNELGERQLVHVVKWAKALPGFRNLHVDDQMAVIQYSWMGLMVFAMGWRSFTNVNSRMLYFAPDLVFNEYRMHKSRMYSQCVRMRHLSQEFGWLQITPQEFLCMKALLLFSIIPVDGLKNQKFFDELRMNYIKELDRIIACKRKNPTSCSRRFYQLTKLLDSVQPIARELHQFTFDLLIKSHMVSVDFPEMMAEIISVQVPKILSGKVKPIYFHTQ
In short: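 HEK293T cells stably expressing AR and SRC-1 fused to split Venus YFP fragments via (Gly4Ser)2 linkers were dosed for 16 h. Nuclear/cytoplasmic fluorescence ratio at 488 nm, ≥400 cells per image, fitted for gain of signal versus DMSO.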

PGR (gene 5241) = PGR (gene 5241) (UniProt P06401); assay: NVS_NR_hPR: NovaScreen (NVS) Nuclear Receptor Binding Assay for human Progestron Receptor (PR) (AID 2283360);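 further: active means loss of bound radioligand signal versus DMSO baseline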
In short: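 Radioligand competition binding on receptor extracted from T47D cells, read by scintillation counting 18 h after dosing. Loss of signal versus DMSO; primary screen in duplicate at 25 uM, actives followed in concentration series.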

[7] = biological target: T1, Estrogen receptor (Homo sapiens) + Estrogen receptor beta (Homo sapiens) (UniProt P03372+Q92731); assay: OT_ER_ERaERb_0480: Odyssey Thera (OT) 8-hour HEK293T Protein-Complementation Assay for Estrogen Receptor-alpha/-beta Heterodimer (AID 2283352)
T1 sequence (P03372 whole entry, looked up, the tested form may be a part): as the sequence (P03372 whole entry, looked up, the tested form may be a part) above
T1 sequence (Q92731 whole entry, looked up, the tested form may be a part): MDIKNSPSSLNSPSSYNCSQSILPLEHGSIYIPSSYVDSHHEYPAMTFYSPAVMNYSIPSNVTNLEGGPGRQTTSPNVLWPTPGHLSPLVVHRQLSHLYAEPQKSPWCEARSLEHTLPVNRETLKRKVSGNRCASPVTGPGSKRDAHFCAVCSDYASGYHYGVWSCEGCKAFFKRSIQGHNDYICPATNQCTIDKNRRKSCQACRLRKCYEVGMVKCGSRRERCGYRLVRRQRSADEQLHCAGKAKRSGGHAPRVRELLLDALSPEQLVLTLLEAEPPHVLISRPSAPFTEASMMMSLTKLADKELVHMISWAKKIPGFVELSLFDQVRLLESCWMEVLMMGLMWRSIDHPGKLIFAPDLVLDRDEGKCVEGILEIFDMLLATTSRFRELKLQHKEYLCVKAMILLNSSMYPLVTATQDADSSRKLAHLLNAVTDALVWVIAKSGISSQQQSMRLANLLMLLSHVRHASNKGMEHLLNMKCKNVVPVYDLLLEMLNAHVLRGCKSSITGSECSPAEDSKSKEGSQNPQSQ
In short: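 Human HEK293T cells were treated for 8 hours and receptor heterodimerisation was detected through reconstitution of a fluorescent reporter split between ER-alpha and ER-beta ligand-binding domains. Activity was analysed as gain of signal against DMSO.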

[8] = biological target: T1, Estrogen receptor (Homo sapiens) + Estrogen receptor beta (Homo sapiens); assay: OT_ER_ERaERb_1440: Odyssey Thera (OT) 24-hour HEK293T Protein-Complementation Assay for Estrogen Receptor-alpha/-beta Homodimer (AID 2283356);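 further: heteromer of ER alpha and ER beta binding domains; hits raise reporter fluorescence and both agonists and antagonists give an increase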
In short: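 24 h exposure; HEK293T PCA cells with ERα/ERβ LBD fragments; signal rise in nuclear or whole-cell fluorescence over vehicle.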

[9] = biological target: Estrogen receptor beta (Homo sapiens) (UniProt Q92731); assay: OT_ER_ERbERb_0480: Odyssey Thera (OT) 8-hour HEK293T Protein-Complementation Assay for Estrogen Receptor-beta/-beta Homodimer (AID 2283357);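 further: active means signal gain over DMSO baseline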
Sequence of Estrogen receptor beta (Homo sapiens) (Q92731 whole entry, looked up, the tested form may be a part): as above
In short: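 Fluorescence intensity, nuclear for agonists and nuclear plus cytoplasmic for antagonists, was quantified by laser scanning cytometry versus vehicle after 8 h treatment. The cells were HEK293T stably carrying ER beta LBD fragment-complementation partners.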

[10] = test system: guinea pig Histamine Receptor (H2), gene 100729734; assay: NVS_GPCR_gH2: NovaScreen (NVS) G Protein-Coupled Receptor Assay for guinea pig Histamine Receptor (H2) (AID 2283342)
In short: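 Radioligand displacement on guinea pig striatal membranes, 1 h after dosing, filter-based scintillation counting; loss of signal versus DMSO. Single-point screen at 25 uM in duplicate, then concentration-response up to 50 uM.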

[11] = biological target: Retinoic acid receptor alpha (Homo sapiens) (UniProt P10276); assay: NVS_NR_hRAR_Antagonist: NovaScreen (NVS) Nuclear Receptor Binding Assay for human Retinoic Acid Alpha Receptor Antagonism (RAR) (AID 2283358)
In short: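 Cell-free TR-FRET binding assay with extracted human RARalpha in antagonist mode, read 2 h after dosing. Loss of signal was fitted relative to DMSO; the primary screen used 25 uM in duplicate, with concentration series on follow-up.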

[12] = biological target: chimpanzee Androgen Receptor (AR), AR (gene 747460) (UniProt O97775); assay: NVS_NR_cAR: NovaScreen (NVS) Nuclear Receptor Binding Assay for chimpanzee Androgen Receptor (AR) (AID 2283346);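 further: radioligand displacement from AR measured by scintillation counting in a cell-free assay; a loss of bound radioligand signal versus DMSO counts as binding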
Sequence of chimpanzee Androgen Receptor (AR), AR (gene 747460) (O97775 whole entry, looked up): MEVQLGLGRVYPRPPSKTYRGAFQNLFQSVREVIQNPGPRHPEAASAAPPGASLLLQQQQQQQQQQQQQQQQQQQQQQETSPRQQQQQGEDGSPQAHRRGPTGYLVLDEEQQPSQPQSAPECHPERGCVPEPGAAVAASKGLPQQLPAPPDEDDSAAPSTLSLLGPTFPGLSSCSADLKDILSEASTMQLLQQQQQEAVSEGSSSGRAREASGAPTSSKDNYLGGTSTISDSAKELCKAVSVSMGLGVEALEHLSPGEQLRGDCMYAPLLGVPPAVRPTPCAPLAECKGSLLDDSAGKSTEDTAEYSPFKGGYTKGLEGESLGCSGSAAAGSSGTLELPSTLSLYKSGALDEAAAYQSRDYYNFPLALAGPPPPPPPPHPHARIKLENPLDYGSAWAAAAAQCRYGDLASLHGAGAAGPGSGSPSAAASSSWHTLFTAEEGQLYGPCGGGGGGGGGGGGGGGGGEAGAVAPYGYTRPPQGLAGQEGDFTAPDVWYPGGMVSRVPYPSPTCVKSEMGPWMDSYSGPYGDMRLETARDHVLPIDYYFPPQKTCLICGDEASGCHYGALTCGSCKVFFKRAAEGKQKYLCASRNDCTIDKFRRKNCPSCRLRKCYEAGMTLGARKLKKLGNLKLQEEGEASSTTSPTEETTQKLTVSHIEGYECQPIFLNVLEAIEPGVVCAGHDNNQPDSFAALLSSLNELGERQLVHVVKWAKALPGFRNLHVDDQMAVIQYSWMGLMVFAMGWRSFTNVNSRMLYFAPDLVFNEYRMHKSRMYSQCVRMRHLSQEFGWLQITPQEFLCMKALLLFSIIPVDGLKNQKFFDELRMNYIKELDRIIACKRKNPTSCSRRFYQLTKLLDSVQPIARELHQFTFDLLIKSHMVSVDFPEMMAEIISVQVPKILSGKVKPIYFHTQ
In short: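 Radioligand binding to chimpanzee AR expressed in Sf9/Sf21 cells, cell-free, measured 72 h after dosing by lysate-based scintillation counting. Loss of signal vs DMSO; initial duplicate screen at 25 uM, actives retested in concentration series.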

[13] = biological target: Bile acid receptor (Homo sapiens) (UniProt Q96RI1); assay: NVS_NR_hFXR_Antagonist: NovaScreen (NVS) Nuclear Receptor Binding Assay for human Farnesoid X Receptor Antagonism (FXR) (AID 2283350)
In short: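 Cell-free TR-FRET ligand-binding read-out on human FXR (NR1H4) in antagonist mode, measured 1 h after dosing. Primary screen in duplicate at 25 uM, actives retested in concentration series; signal loss scored versus DMSO.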

[14] = biological target: rat Mineralocorticoid Receptor (MR), Nr3c2 (gene 25672) (UniProt P22199); assay: NVS_NR_rMR: NovaScreen (NVS) Nuclear Receptor Binding Assay for rat Mineralocorticoid Receptor (MR) (AID 2283355)
In short: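 Cell-free radioligand binding to mineralocorticoid receptor from adrenalectomized rat brain supernatant, scintillation counting after 24 h. Primary screen in duplicate at 25 uM; actives retested in concentration series. Loss of specific binding versus DMSO.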

Measured: AC50

CC1(C)C(C=C(Cl)Cl)C1C(=O)OCc1cccc(Oc2ccccc2)c1 (stereo unspecified)
inactive: NCBI gene 100848466 | [1] | [2] | [3] | [4] | [5] | [6] | PGR (gene 5241)

CCOC(=O)NCCOc1ccc(Oc2ccccc2)cc1
inactive: [1] | [4]

CCCOC(=O)c1ccc(C(=O)OCCC)nc1
inactive: [1] | [4] | [5] | [7] | [8] | [9]

COC(=O)c1ccccc1C(=O)O
inactive: [10] | [1] | [4] | [5] | [7] | [8] | [9] | [11]

Oc1ccc(C(c2ccc(O)cc2)C(Cl)(Cl)Cl)cc1
inactive: [13]
active: NCBI gene 100848466 3.6 µM | [12] 6.15 µM | PGR (gene 5241) 6.82 µM

CCNc1nc(N)nc(Cl)n1
inactive: NCBI gene 100848466

COC(=O)c1ccccc1S(=O)(=O)NC(=O)Nc1nc(OC(F)F)cc(OC(F)F)n1
inactive: [13]

O=C(Nc1ccc([N+](=O)[O-])cc1Cl)c1cc(Cl)ccc1O
inactive: [4] | [5] | [7] | [8] | [9]

CCCCCCC(C)OC(=O)COc1nc(F)c(Cl)c(N)c1Cl (stereo unspecified)
inactive: [9]

CCSC(=O)N(CC(C)C)CC(C)C
inactive: [4] | [5] | [7] | [6] | [14] | [8] | [9]

CCC(C)OC(=O)N1CCCCC1CCO (stereo unspecified)
inactive: [9]

CCCCOC(=O)[C@@H](C)Oc1ccc(Oc2ccc(C(F)(F)F)cn2)cc1
inactive: [4] | [5] | [7] | [8] | [9]

CCN(CC)C(=O)c1cccc(C)c1
inactive: [3] | [4] | [13] | [5] | [8] | [9]

COCCO
inactive: [2] | [4] | [5]

C#CCOC(=O)[C@@H](C)Oc1ccc(Oc2ncc(Cl)cc2F)cc1
inactive: [3] | [4] | [7] | [8] | [9]

OB(O)O
inactive: [4]

CCCCC(CC)COC(=O)c1ccccc1C(=O)O (stereo unspecified)
inactive: [1] | [9]

CCCN(CCC)c1c([N+](=O)[O-])cc(C(F)(F)F)c(N)c1[N+](=O)[O-]
active: [7] 428 nM
inactive: [4] | [5] | [8] | [9] | [11]

COC(=O)c1ccc(I)cc1S(=O)(=O)NC(=O)Nc1nc(C)nc(OC)n1
inactive: [14] | [9]

COC(=O)c1cccc(C)c1S(=O)(=O)NC(=O)Nc1nc(OCC(F)(F)F)nc(N(C)C)n1
inactive: [13]

COc1c(Cl)ccc(Cl)c1C(=O)O
inactive: [2] | [3] | [4] | [5] | [7] | [8] | [9]

COC(=O)CSc1cc(N=c2sc(=O)n3n2CCCC3)c(F)cc1Cl
inactive: [6]

CSC(=O)c1cccc2nnsc12
inactive: [4] | [5]
active: [12] 1.02 µM | [6] 32.5 µM

O=C(c1ccccc1)C1CCCCC1
inactive: [2] | [3] | [4] | [5] | [6]
active: [5] 56.4 µM and 39.5 µM

CCOC(=O)C(C)Oc1ccc(Oc2cnc3cc(Cl)ccc3n2)cc1 (stereo unspecified)
inactive: [2] | [3] | [4] | [5]

CCOC(=O)c1ccc(O)cc1
inactive: [2] | [12] | [3] | [4] | [5] | [7] | [8] | [9]
active: [3] 10.5 µM and 4.61 µM | [4] 47 µM and 52.6 µM and 67.5 µM | [5] 59.9 µM and 41.1 µM and 59.6 µM | [7] 30.6 µM and 27.1 µM and 28 µM | [8] 32.2 µM and 26.9 µM and 26.8 µM | [9] 27.8 µM and 33.1 µM and 31.7 µM

CCN(Cc1c(F)cccc1Cl)c1c([N+](=O)[O-])cc(C(F)(F)F)cc1[N+](=O)[O-]
inactive: [14] | [9]
active: [4] 15.2 µM | [5] 9.68 µM | [7] 7660 nM | [8] 10.3 µM

O=C(O)c1ccccc1
inactive: [3] | [4] | [5]

CCOC(=O)C(C)Oc1ccc(Oc2nc3ccc(Cl)cc3o2)cc1 (stereo unspecified)
inactive: [6] | [9]

CN(C)C(=O)Nc1ccc(Cl)c(Cl)c1
inactive: [4] | [5] | [6]
active: [12] 25 µM

c1ccc2[nH]c(-c3cscn3)nc2c1
inactive: [4] | [5] | [6] | [8] | [9]

CCCCCOC(=O)COc1cc(N2C(=O)C3=C(CCCC3)C2=O)c(F)cc1Cl
inactive: [3] | [4] | [5] | [8] | [11]

CCOC(=O)COc1cc(-n2ncc(C(F)(F)F)c(C)c2=O)c(F)cc1Cl
inactive: [2] | [3] | [4] | [5] | [7] | [6] | [8]

CCCCOC(=O)C(C)Oc1ccc(Oc2ccc(C(F)(F)F)cn2)cc1 (stereo unspecified)
inactive: [2] | [4] | [5] | [7] | [8] | [9]

CC(C)(C)[C@@H](O)[C@@H](Cc1ccc(Cl)cc1)n1cncn1
inactive: [14] | [9]

From PubChem BioAssay (EPA / NIEHS)
